SMILES strings stand for the structures. “And” between values parts separate entries of the source, which are not always exact repeats. Equal values may be shown once. Inconclusive results are not listed. The source made the active and inactive calls. Unless noted, the call rests on the fitted dose curve.

Assay [1] can be described thus: Nuclear factor erythroid 2-related factor 2/antioxidant responsive element (Nrf2/ARE) small molecule agonists: luciferase reporter gene qHTS assay in human keratinocytes (AID 1919969). Further: nearly all actives have a fitted effect of over 35% in size. Further: potency means the concentration at half of the fitted maximal effect.
The target in assay [2] is Gonadotropin-releasing hormone receptor (Homo sapiens) (UniProt P30968). The assay is described as follows: Human gonadotropin-releasing hormone receptor (GnRHR) small molecule agonists, calcium flux assay in GnRHR-HEK293 cells (AID 1920063). Further: nearly all actives have a fitted effect of over 35% in size. A digest of the protocol: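 GnRHR-HEK293, 1500 cells/well, 18 h 37 C/5% CO2; Ca dye 1 h 37 C; cpd pinned (DMSO), agonist mode; kinetic FL 480/540, 3 min, 1 s reads; 15 conc, n=3.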
Sequence of Gonadotropin-releasing hormone receptor (Homo sapiens) (P30968 whole entry, looked up): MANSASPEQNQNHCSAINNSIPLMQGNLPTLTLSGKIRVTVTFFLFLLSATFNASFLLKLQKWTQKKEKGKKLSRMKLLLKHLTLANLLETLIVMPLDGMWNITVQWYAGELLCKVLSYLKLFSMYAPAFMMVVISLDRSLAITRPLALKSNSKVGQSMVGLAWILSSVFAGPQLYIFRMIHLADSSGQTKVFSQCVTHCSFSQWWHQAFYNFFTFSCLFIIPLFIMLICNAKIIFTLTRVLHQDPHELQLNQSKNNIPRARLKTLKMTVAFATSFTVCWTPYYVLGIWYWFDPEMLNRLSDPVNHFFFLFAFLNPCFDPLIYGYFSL
In general terms: Calcium flux is commonly read through the fluorescence of an indicator in the cells.

In assay [3] the target is KiSS-1 receptor (Homo sapiens) (UniProt Q969F8). The assay is described as follows: Human kisspeptin (KISS1R) small molecule agonists, calcium flux assay in KISS1R-HEK293 cells (AID 1920064; active means well fitted activation curve with a large enough effect in the repeat runs). A digest of the protocol:
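Stable human KISS1R HEK293 line; 18 h plating, 37 C/5% CO2; calcium dye 1 h 37 C; compound pin transfer; kinetic fluorescence Ex/Em 480/540, 3 min.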

Assay [4] can be described thus: p53 small molecule agonists, cell-based qHTS assay with human liver microsomes (AID 1963577). A digest of the protocol:
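Cells carrying a p53-responsive bla reporter were rested 5 h (37 C, 5% CO2) before compound transfer. Human liver microsomes plus NADPH, 0.5 mg/mL final apiece, supplied metabolism during the 16 h 37 C exposure.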
Background: In qHTS, concentration-response curves come from the screen itself.

Assay [5] in a line: p53 small molecule agonists, cell-based qHTS assay with rat liver microsomes (AID 1963578). A digest of the protocol:
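Fluorescence from a beta-lactamase reporter under a p53 response element was measured after cells had been incubated 16 h at 37 C with test compound and rat liver microsomes plus NADPH (0.5 mg/mL final each).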

Assay [6] is described as follows: p53 small molecule agonists, cell-based qHTS assay with human liver microsomes: qHTS cell viability counter screen (AID 1963579). Further: nearly all actives have a fitted effect of over 45% in size. A digest of the protocol:
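Seed p53RE-bla cells at 4,000 per well; incubate 5 h at 37 C; add compound, human liver microsomes and NADPH; incubate 16 h at 37 C; add CellTiter-Glo; after 30 min at room temperature, read luminescence.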

A short description of assay [7]: p53 small molecule agonists, cell-based qHTS assay with rat liver microsomes: qHTS cell viability counter screen (AID 1963580). Further: nearly all actives have a fitted effect of over 45% in size. The essentials: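 Viability is assessed in parallel with the p53 reporter read: HCT-116 p53RE-bla cells receive compounds plus rat microsomes and NADPH (0.5 mg/mL final apiece), incubate 16 h at 37 C, and then CellTiter-Glo luminescence is recorded.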

The nature of assay [8]: p53 small molecule agonists, cell-based qHTS assay: qHTS cell viability counter screen (AID 1963581). Further: nearly all actives have a fitted effect of over 45% in size. The essentials: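 HCT-116 p53RE-bla cells, 4,000/well, plated 5 h before compound pin transfer; 16 h at 37 C; bla substrate 2 h RT; then CellTiter-Glo, 30 min RT, luminescence.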
Assay [9] concerns the target 5-hydroxytryptamine receptor 2A (Homo sapiens) (UniProt P28223). The assay is described as follows: 5-hydroxytryptamine receptor 2A (HTR2A) small molecule antagonists, cell-based qHTS assay (AID 1963586). Further: nearly all actives have a fitted effect of over 45% in size. A digest of the protocol:
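Antagonist-mode intracellular calcium assay: DOI (4 nM) added after 5 min compound pre-incubation at room temperature to dye-loaded HTR2A-CHO cells. Fluorescence followed for 3 min, sampled every second.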

For assay [10] the target is unchanged. The assay is described as follows: 5-hydroxytryptamine receptor 2A (HTR2A) small molecule agonists, cell-based qHTS assay (AID 1963587). Further: nearly all actives have a fitted effect of over 30% in size. A digest of the protocol:
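CHO cells stably expressing human HTR2A, plated 18 h, loaded with calcium dye 1 h at 37 C. Agonist mode: compounds added and intracellular calcium fluorescence recorded kinetically for 2 min at 1 sec intervals.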

Assay [11] addresses Muscarinic acetylcholine receptor M1 (Homo sapiens) (UniProt P11229). The assay is described as follows: Cholinergic receptor muscarinic 1 (CHRM1) small molecule agonists, cell-based qHTS assay (AID 1963589). Further: nearly all actives have a fitted effect of over 35% in size. The essentials: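 Human M1 in stable CHO line; 18 h plating, 1 h dye load 37 C; cpd added (agonist mode); Ca2+ fluorescence kinetic read, 1 s intervals; 15 conc, 3 runs.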

Assay [12] addresses Beta-2 adrenergic receptor (Homo sapiens) (UniProt P07550). In words: Adrenergic beta2 receptor (ADRB2) small molecule agonists, cell-based qHTS assay (AID 1963593).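 Further: CHO cells stably overexpressing human ADRB2.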 A digest of the protocol: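 CHO cells stably over-expressing ADRB2 were plated overnight at 37C, then dosed with compounds plus a stimulation mix containing 100uM IBMX and 25uM Ro-20-1724 for 0.5hr at room temperature. cAMP was measured by HTRF competition, 1hr.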

Assay [13] concerns the target D(2) dopamine receptor (Homo sapiens) (UniProt P14416). The assay is described as follows: Dopamine D2 receptor (DRD2) small molecule agonists, cell-based qHTS assay (AID 1963594). Further: nearly all actives have a fitted effect of over 35% in size. The essentials: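 HEK293 cells stably expressing human DRD2, pre-treated with PDE inhibitor Ro20-1724 (0.1 mM final) and compound 10 min at room temperature, then stimulated with NKH477 (200nM […]) for 30 min. cAMP read by HTRF (665/620 nm).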

Assay [14] has the same target. In words: Dopamine D2 receptor (DRD2) small molecule antagonists, cell-based qHTS assay (AID 1963595; active means well fitted inhibition curve with a large enough effect in the signal ratio in the repeat runs, with a control signal flat; the % refers to the signal ratio). The essentials: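 HEK293 cells stably expressing DRD2 were preincubated with 0.1 mM Ro20-1724, then with compound for 10 min at room temperature. Cells were stimulated with 200 nM NKH477 plus 12 nM quinpirole for 30 min, and cAMP was read by HTRF.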
The nature of assay [15]: G protein-coupled receptor (GPCR) small molecule agonists, calcium flux assay: HEK293 wild type cell line counter screen (AID 1920065). The essentials: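 Kinetic fluorescence at Ex/Em 480/540, recorded every second over 3 min, served as the read-out after compound addition. Each compound was tested at 15 concentrations in triplicate on cells pre-loaded with calcium dye for 1 h.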

Assay [16] has as its target Muscarinic acetylcholine receptor M1 (Homo sapiens) (UniProt P11229). The assay is described as follows: Cholinergic receptor muscarinic 1 (CHRM1) small molecule antagonists, cell-based qHTS assay (AID 1963588). Further: nearly all actives have a fitted effect of over 40% in size. The essentials: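 CHRM1-CHO calcium-flux assay, antagonist mode. Cells were seeded 18 h, dye-loaded 1 h at 37 C and given compound for 5 min at RT, then acetylcholine was added at 50nM. FDSS fluorescence was read 3 min; 15 concentrations, three runs.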

Assay [17] is described as follows: cAMP Responsive Elements (CRE) small molecule agonists, cell-based qHTS assay (AID 1963590). The essentials: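 HEK 293T CRE-bla, 2,000 cells/well, 18 h preincubation 37 C/5% CO2; cpds (DMSO) pinned, 3 h; LiveBLAzer B/G FRET substrate, 2 h RT.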
Assay [18] in a line: cAMP Responsive Elements (CRE) small molecule antagonists, cell-based qHTS assay (AID 1963591; active means well fitted inhibition curve with a large enough effect in the signal ratio in the repeat runs, not every such curve was filed as active; the % refers to the signal ratio). The essentials:
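Beta-lactamase reporter read by FRET substrate (LiveBLAzer B/G) after 2 h at room temperature. CRE-bla HEK293T cells had received compound plus 0.25 uM (final) NKH477 for 3 h at 37 °C.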

The target of assay [19] is Beta-2 adrenergic receptor (Homo sapiens) (UniProt P07550). The assay is described as follows: Adrenergic beta2 receptor (ADRB2) small molecule antagonists, cell-based qHTS assay (AID 1963592). Further: series mostly up to about 92 µM; nearly all actives have a fitted effect of over 50% in size. The essentials:
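Cells (CHO, stable ADRB2 overexpression) incubated 18-20hr at 37C; compounds added from DMSO; agonist mix (1nM isoproterenol, 100uM IBMX, 25uM Ro-20-1724) added; 0.5hr RT; d2-cAMP and anti-cAMP-cryptate added; 1hr RT; 665/615 nm read.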

Assay [20] in a line: p53 small molecule agonists, cell-based qHTS assay (AID 1963582; active means well fitted activation curve with a large enough effect in the signal ratio in the repeat runs, not every such curve was filed as active; the % refers to the signal ratio). The essentials:
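Reporter line: p53RE-bla. Pre-incubation 5 h, 37 C, 5% CO2; compound (DMSO, pin tool) 16 h, 37 C; B/G FRET substrate 2 h RT; fluorescence intensity read.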

Sequence of KiSS-1 receptor (Homo sapiens) (Q969F8 whole entry, looked up): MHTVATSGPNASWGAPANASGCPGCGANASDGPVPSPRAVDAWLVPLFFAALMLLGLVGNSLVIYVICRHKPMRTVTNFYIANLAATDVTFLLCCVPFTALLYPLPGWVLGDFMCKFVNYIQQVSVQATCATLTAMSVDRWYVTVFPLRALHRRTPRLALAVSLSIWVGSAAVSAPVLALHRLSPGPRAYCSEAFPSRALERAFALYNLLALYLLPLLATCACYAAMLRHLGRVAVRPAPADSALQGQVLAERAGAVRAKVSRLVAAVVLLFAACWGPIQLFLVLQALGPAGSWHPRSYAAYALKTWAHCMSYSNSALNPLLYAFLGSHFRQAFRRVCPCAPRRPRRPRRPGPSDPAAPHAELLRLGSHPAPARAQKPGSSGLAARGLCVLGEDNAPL
Sequence of Beta-2 adrenergic receptor (Homo sapiens) (P07550 whole entry, looked up): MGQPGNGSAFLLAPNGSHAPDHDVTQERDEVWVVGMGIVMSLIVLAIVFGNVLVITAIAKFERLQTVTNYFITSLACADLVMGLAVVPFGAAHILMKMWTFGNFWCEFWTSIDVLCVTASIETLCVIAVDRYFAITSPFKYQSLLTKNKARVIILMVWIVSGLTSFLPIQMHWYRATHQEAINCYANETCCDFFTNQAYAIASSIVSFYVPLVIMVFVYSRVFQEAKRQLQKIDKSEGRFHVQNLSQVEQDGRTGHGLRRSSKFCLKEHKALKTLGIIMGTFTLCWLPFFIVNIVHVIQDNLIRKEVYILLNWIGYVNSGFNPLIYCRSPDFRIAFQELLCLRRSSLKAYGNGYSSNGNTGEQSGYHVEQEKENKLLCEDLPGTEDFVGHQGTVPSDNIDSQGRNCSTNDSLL
Sequence of 5-hydroxytryptamine receptor 2A (Homo sapiens) (P28223 whole entry, looked up): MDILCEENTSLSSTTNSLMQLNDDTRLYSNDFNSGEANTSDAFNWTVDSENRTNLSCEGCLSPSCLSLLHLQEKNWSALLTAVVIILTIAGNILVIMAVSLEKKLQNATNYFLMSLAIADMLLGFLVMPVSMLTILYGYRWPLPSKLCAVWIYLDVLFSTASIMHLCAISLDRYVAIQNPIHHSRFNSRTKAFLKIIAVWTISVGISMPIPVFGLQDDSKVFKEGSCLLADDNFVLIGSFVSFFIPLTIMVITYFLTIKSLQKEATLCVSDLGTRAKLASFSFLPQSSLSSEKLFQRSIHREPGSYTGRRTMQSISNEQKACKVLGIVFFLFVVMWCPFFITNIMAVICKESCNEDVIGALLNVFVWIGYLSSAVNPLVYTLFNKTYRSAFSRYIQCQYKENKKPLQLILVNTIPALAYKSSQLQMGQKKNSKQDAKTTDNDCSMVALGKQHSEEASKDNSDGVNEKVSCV
Sequence of Muscarinic acetylcholine receptor M1 (Homo sapiens) (P11229 whole entry, looked up): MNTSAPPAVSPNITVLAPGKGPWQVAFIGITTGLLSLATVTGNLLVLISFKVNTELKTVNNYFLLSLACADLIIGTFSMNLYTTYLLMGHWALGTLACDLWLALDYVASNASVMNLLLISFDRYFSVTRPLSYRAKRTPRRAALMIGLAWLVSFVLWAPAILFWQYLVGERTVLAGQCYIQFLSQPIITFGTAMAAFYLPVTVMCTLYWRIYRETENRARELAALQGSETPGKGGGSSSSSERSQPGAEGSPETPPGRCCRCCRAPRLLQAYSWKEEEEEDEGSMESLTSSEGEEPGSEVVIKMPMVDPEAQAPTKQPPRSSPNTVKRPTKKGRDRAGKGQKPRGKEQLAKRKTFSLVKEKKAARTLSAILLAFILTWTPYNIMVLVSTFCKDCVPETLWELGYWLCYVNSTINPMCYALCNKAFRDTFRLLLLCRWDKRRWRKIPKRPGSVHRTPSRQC
Sequence of D(2) dopamine receptor (Homo sapiens) (P14416 whole entry, looked up): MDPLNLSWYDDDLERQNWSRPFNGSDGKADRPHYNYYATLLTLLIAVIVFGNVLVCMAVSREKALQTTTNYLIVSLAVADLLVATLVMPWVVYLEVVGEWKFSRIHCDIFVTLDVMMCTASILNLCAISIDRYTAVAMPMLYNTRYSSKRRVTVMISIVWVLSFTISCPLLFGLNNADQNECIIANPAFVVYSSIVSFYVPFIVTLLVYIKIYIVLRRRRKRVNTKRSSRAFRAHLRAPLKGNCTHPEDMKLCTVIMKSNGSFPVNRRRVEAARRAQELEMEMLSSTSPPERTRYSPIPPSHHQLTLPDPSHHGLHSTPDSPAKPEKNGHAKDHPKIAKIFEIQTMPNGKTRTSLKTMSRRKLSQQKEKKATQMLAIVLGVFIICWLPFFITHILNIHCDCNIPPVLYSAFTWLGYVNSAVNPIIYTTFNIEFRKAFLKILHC

With `CC(C)(C)c1cc([N+](=O)[O-])cc(C(C)(C)C)c1O`, in [1], the Potency is 34.4 µM (active). Further, the Potency entry in [2], in [3], in [4], in [5], in [6] and in assay [7] was “inactive” each time. The Potency entry in [8], in assay [9], in [10], in assay [11], in [12] and in assay [13] was “inactive” in each case. Besides, the Potency entry in assay [14] was “inactive”.

Consider `CCC(C)Nc1c([N+](=O)[O-])cc(C(C)(C)C)cc1[N+](=O)[O-]` (stereo not drawn), for which the Potency in assay [1] was 54.5 µM (active). For the same compound, the Potency entry in [2], in assay [3], in assay [15], in [6], in assay [7] and in assay [8] was “inactive” each time. Besides, the Potency result in assay [9], in assay [10], in assay [16], in [11], in assay [17] and in assay [18] was “inactive” in each case. Further, the Potency entry in assay [19], in assay [13] and in [14] was “inactive” throughout.

For `CC(C)[C@@H](C(=O)O[C@@H](C#N)c1cccc(Oc2ccccc2)c1)c1ccc(Cl)cc1`, the Potency result in assay [1], in [2], in [3], in [4], in [5] and in assay [6] was “inactive” throughout. The Potency result in assay [7], in assay [8], in assay [20], in [9], in [10] and in assay [11] was “inactive” in each case. Besides, the Potency result in assay [18], in assay [12], in [13] and in [14] was “inactive” in each case.

For the compound `COP(=S)(OC)Oc1ccc([N+](=O)[O-])cc1Cl`, the Potency result in assay [1], in assay [2], in assay [3], in assay [15], in assay [6] and in assay [7] was “inactive” throughout. Besides, the Potency entry in assay [8], in assay [20], in assay [9], in assay [10], in assay [16] and in assay [11] was “inactive” each time. Moreover, the Potency result in [17], in [18], in assay [19], in assay [13] and in [14] was “inactive” in each case.

As for `CCOP(=O)(O)C(N)=O`, the Potency result in assay [1], in assay [2], in [3], in assay [15], in assay [6] and in assay [7] was “inactive” each time. Moreover, the Potency entry in [8], in assay [9], in [10], in [16], in [11] and in [17] was “inactive” in each case. Besides, the Potency entry in assay [18], in assay [19], in assay [13] and in assay [14] was “inactive” throughout.

Turning to `CCCCN(CCCC)C(=S)S`, in assay [1], the Potency is 68.6 µM (active). Besides, the Potency entry in assay [2], in [3], in [15], in [6], in [7] and in assay [9] was “inactive” throughout. The Potency result in [10], in assay [16], in assay [11], in [17], in assay [19] and in [13] was “inactive” each time. Besides, the Potency entry in assay [14] is “inactive”.

For `CC(C)=CC1C(C(=O)OCc2coc(Cc3ccccc3)c2)C1(C)C` (stereo not drawn), in [1], the Potency is 61.2 µM (active) and 61.1 µM (active). Moreover, the Potency entry in [2], in assay [3], in assay [15], in [6], in assay [7] and in assay [9] was “inactive” in each case. Also, the Potency result in assay [10], in [16], in assay [11], in assay [17], in [18] and in assay [13] was “inactive” each time. For the same compound, in [14], the Potency result was “inactive”.

As for `O=NN1CCNCC1`, the Potency in [1] is 76.1 µM (active). Also, the Potency result in [2], in [3], in assay [4], in assay [5], in assay [7] and in assay [8] was “inactive” throughout. Further, the Potency entry in assay [20], in assay [9], in assay [10], in [16], in [11] and in assay [17] was “inactive” each time. Further, the Potency result in [18], in [19] and in [14] was “inactive” throughout.

Values taken from PubChem BioAssay (Tox21).
